Measured values from PubChem BioAssay (NCATS).
The source made the active and inactive calls. The call rests on the fitted dose curve.

Test: qHTS drug screen for cell cycle checkpoint inhibitors in PARPi-resistant BRCA-mutant ovarian cancer cell lines. (AID 1963452)
Details: PEO1/OlaR viability, CellTiter-Glo luminescence, 96 h; stronger effect = lower value
Outline: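 PEO1, PEO4 and PEO1/OlaR ovarian cancer cells, 600 per well, exposed 96 h at 37C to a dilution series. Viability read by CellTiter-Glo luminescence, normalized to DMSO and empty wells; activity summarized as Z-AUC.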
In the case of CO[C@@H](C(=O)N1Cc2[nH]nc(NC(=O)c3ccc(N4CCN(C)CC4)cc3)c2C1)c1ccccc1, the Z-AUC is reported as -0.0482 (inactive). In the case of CCS(=O)(=O)N1CC(CC#N)(n2cc(-c3ncnc4[nH]ccc34)cn2)C1, the Z-AUC is reported as 0.685 (inactive). With CC(C)C(=O)Nc1ncc(-c2cc(C(F)F)nn2-c2c(Cl)cccc2Cl)s1 the Z-AUC was -0.482 (inactive). For c1ccc2c(Cc3c[nH]c4ccccc34)c[nH]c2c1, the Z-AUC was 0.829 (inactive). For CC(C)(C)Cn1c(N)nc2ccc(-c3[nH]c(C(C)(C)C)nc3-c3ccc(F)cc3)nc21, the Z-AUC was -0.716 (inactive). In the case of NC(=O)c1ccc2nc(-c3ccc(Oc4ccc(Cl)cc4)cc3)[nH]c2c1, the Z-AUC is reported as -1.56 (inactive). For O=c1cc(-c2cccc3c2Sc2ccccc2S3)oc(N2CCOCC2)c1, the Z-AUC was 1.05 (inactive). For Cc1ccc(/C=N/NC(=O)c2ccccc2Oc2ccccc2)o1, the Z-AUC was 0.785 (inactive). With Clc1ccc(CCC(Cn2ccnc2)Sc2c(Cl)cccc2Cl)cc1 (stereo not drawn) the Z-AUC was 1.27 (inactive). With CCNc1cc(NC2CCC(O)CC2)nc(Nc2ccc3c(ccn3Cc3ccccc3)c2)n1 (stereo not drawn) the Z-AUC was 0.474 (inactive). With C[N+](C)(C)CC(=O)O the Z-AUC was -0.734 (inactive). With Nc1ncnc2c1nc(Cl)n2[C@@H]1O[C@H](CO)[C@@H](O)[C@@H]1O the Z-AUC was 0.764 (inactive). In the case of Cc1ccc(F)c(NC(=O)Nc2ccc(-c3cccc4[nH]nc(N)c34)cc2)c1, the Z-AUC is reported as 1.25 (inactive). With N[C@H](CSC(c1ccccc1)(c1ccccc1)c1ccccc1)C(=O)O the Z-AUC was 0.731 (inactive). For Cc1ccccc1C(C(=O)NC1CCCCC1)N(C(=O)Cn1ccnc1C)c1cccc(F)c1 (stereo not drawn), the Z-AUC was 0.113 (inactive). In the case of COc1cc2ncnc(-n3nc(-c4ccccn4)nc3N)c2cc1OC, the Z-AUC is reported as -0.168 (inactive). In the case of O=C(NC1CCOCC1)c1ccc(-c2cc(-c3cn[nH]c3-c3ccccn3)ccn2)cc1, the Z-AUC is reported as 0.761 (inactive). In the case of CCn1c(C(=O)N(C2CC2)C2CC2)cc2c3c(ncn3C)c(Nc3cc(C)n(C)n3)nc21, the Z-AUC is reported as 0.749 (inactive). In the case of O=c1c(O)c(-c2ccc(O)cc2)oc2cc(O)cc(O)c12, the Z-AUC is reported as 0.889 (inactive). In the case of CN(C)Cc1ccc(-c2nc3cccc4c3n2CCNC4=O)cc1, the Z-AUC is reported as 0.426 (inactive). With O=c1cc(N2CCOCC2)oc2c(-c3cccc4c3sc3ccccc34)cccc12 the Z-AUC was 0.27 (inactive). For Cc1cnc(C(=O)O)c[n+]1[O-], the Z-AUC was -0.768 (inactive). In the case of O=C(Nc1cccc(Br)c1)c1cccc(S(=O)(=O)N2CCCCCC2)c1, the Z-AUC is reported as -0.479 (inactive). For CC(C)(Cc1ccc2ccccc2c1)NC[C@@H](O)COc1cccc(Cl)c1C#N, the Z-AUC was 0.779 (inactive). With O=C(Nc1ccccc1Br)N[C@@H]1CCN(c2ccc(C(F)(F)F)cn2)C1 the Z-AUC was -0.871 (inactive). With Clc1cc(Cl)cc(CNc2ncncc2-c2ccc3c(c2)OCO3)c1 the Z-AUC was 0.335 (inactive).

Same assay, conditions: PEO1/OlaR viability, CellTiter-Glo luminescence, 96 h; measured here: PEO1 parental Z-AUC; stronger effect = lower value
For CO[C@@H](C(=O)N1Cc2[nH]nc(NC(=O)c3ccc(N4CCN(C)CC4)cc3)c2C1)c1ccccc1, the Z-AUC was 0.272. With CCS(=O)(=O)N1CC(CC#N)(n2cc(-c3ncnc4[nH]ccc34)cn2)C1 the Z-AUC was 0.902. CC(C)C(=O)Nc1ncc(-c2cc(C(F)F)nn2-c2c(Cl)cccc2Cl)s1 gave a Z-AUC of 0.209. Work on c1ccc2c(Cc3c[nH]c4ccccc34)c[nH]c2c1 yielded a Z-AUC of 0.126. Compound CC(C)(C)Cn1c(N)nc2ccc(-c3[nH]c(C(C)(C)C)nc3-c3ccc(F)cc3)nc21 has a Z-AUC of -1.14. NC(=O)c1ccc2nc(-c3ccc(Oc4ccc(Cl)cc4)cc3)[nH]c2c1 showed a Z-AUC of -1.26. In the case of O=c1cc(-c2cccc3c2Sc2ccccc2S3)oc(N2CCOCC2)c1, the Z-AUC is reported as 1.03. Compound Cc1ccc(/C=N/NC(=O)c2ccccc2Oc2ccccc2)o1 has a Z-AUC of 0.523. In the case of Clc1ccc(CCC(Cn2ccnc2)Sc2c(Cl)cccc2Cl)cc1 (stereo not drawn), the Z-AUC is reported as 0.807. For CCNc1cc(NC2CCC(O)CC2)nc(Nc2ccc3c(ccn3Cc3ccccc3)c2)n1 (stereo not drawn), the Z-AUC was 0.235. C[N+](C)(C)CC(=O)O showed a Z-AUC of 0.456. COc1ccc(-c2nc(N3CCOCC3)c3sc(CN(C)c4ncc(C(=O)NO)cn4)cc3n2)cn1 gave a Z-AUC of -1.63. Nc1ncnc2c1nc(Cl)n2[C@@H]1O[C@H](CO)[C@@H](O)[C@@H]1O gave a Z-AUC of -0.225. Cc1ccc(F)c(NC(=O)Nc2ccc(-c3cccc4[nH]nc(N)c34)cc2)c1 gave a Z-AUC of 1.09. For N[C@H](CSC(c1ccccc1)(c1ccccc1)c1ccccc1)C(=O)O, the Z-AUC was 0.902. In the case of Cc1ccccc1C(C(=O)NC1CCCCC1)N(C(=O)Cn1ccnc1C)c1cccc(F)c1 (stereo not drawn), the Z-AUC is reported as 0.941. Compound COc1cc2ncnc(-n3nc(-c4ccccn4)nc3N)c2cc1OC has a Z-AUC of 0.627. With O=C(NC1CCOCC1)c1ccc(-c2cc(-c3cn[nH]c3-c3ccccn3)ccn2)cc1 the Z-AUC was 0.819. With CCn1c(C(=O)N(C2CC2)C2CC2)cc2c3c(ncn3C)c(Nc3cc(C)n(C)n3)nc21 the Z-AUC was 1.24. With O=c1c(O)c(-c2ccc(O)cc2)oc2cc(O)cc(O)c12 the Z-AUC was 1.15. In the case of CN(C)Cc1ccc(-c2nc3cccc4c3n2CCNC4=O)cc1, the Z-AUC is reported as 0.483. O=c1cc(N2CCOCC2)oc2c(-c3cccc4c3sc3ccccc34)cccc12 showed a Z-AUC of 0.135. Cc1cnc(C(=O)O)c[n+]1[O-] showed a Z-AUC of -0.301. O=C(Nc1cccc(Br)c1)c1cccc(S(=O)(=O)N2CCCCCC2)c1 showed a Z-AUC of 0.243. Compound CC(C)(Cc1ccc2ccccc2c1)NC[C@@H](O)COc1cccc(Cl)c1C#N has a Z-AUC of 1.04. With O=C(Nc1ccccc1Br)N[C@@H]1CCN(c2ccc(C(F)(F)F)cn2)C1 the Z-AUC was 0.714. In the case of Clc1cc(Cl)cc(CNc2ncncc2-c2ccc3c(c2)OCO3)c1, the Z-AUC is reported as -0.24.
